High-throughput results: PubChem BioAssay, National Center for Advancing Translational Sciences (NCATS)
JMJD2A Tudor inh: blocks the human JMJD2A Tudor domain; 4.4% of 390,000 active; Potency, µM (top dose mostly 114 µM), without a hit: at the highest dose activity change, negative = inhibition, hits mostly inhibitors; AID 504339; AlphaScreen JMJD2A-Tudor / H3K4me3 peptide binding; O75164; note: % is set by controls: 0 for no effect and ±100 for the full control effect; nearly all actives have a fitted effect of over 50% in size
Target sequence (O75164 whole entry, looked up, the tested form may be a part): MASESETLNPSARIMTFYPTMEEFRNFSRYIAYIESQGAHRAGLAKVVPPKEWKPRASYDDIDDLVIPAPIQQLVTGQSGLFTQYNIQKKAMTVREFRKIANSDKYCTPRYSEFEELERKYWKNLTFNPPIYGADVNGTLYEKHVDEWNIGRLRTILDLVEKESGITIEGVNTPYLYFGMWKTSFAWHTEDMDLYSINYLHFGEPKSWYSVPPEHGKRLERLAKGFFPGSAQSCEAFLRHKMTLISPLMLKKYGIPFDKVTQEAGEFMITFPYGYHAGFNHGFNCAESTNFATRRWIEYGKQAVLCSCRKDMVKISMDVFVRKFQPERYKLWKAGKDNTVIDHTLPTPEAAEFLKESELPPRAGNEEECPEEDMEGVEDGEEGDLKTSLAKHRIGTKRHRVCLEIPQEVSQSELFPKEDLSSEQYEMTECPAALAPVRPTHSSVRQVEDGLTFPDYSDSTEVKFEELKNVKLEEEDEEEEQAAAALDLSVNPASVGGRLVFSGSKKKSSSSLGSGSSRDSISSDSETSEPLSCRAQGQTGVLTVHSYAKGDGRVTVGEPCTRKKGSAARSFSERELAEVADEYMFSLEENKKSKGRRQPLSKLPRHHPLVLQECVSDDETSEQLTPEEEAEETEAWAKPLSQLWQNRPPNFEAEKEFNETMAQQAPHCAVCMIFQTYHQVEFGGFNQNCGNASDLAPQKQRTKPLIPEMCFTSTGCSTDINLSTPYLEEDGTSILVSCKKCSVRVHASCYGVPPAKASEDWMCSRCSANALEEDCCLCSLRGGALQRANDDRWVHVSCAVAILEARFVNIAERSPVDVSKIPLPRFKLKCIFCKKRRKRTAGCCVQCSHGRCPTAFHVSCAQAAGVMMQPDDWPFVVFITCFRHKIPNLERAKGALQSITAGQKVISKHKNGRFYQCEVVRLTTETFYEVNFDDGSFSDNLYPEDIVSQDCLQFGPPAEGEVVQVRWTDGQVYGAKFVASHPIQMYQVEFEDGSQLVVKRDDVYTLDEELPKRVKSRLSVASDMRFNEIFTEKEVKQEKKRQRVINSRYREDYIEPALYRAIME
G9a inh: G9a (human) methyltransferase inhibition. Q96KQ7. G9a H3K9 monomethylation, AlphaScreen, 2 h. 8.8% of 350,000 active. Potency, µM (highest dose often 102 µM), inactives show at the highest dose activity, negative = inhibition, actives largely listed as inhibitors; note: % is set by controls: 0 for no effect and ±100 for the full control effect; nearly all actives have a fitted effect of over 75% in size
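Chemiluminescent proximity detection of H3K9 monomethylation, read after 10 min bead incubation in the dark. Reaction: 20 nM G9a, 500 nM biotin-H3K9 peptide, 20 uM SAM cofactor, 2 h, room temperature, following 15 min enzyme-compound preincubation.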
L3MBTL1 block: blocks human L3MBTL1 | 0.66% of 230,000 active | AID 485360 | Q9Y468 | AlphaScreen L3MBTL1–H3K9me1 peptide binding | Potency, µM (doses to about 57.1 µM), for the others: top-dose activity, negative = inhibition, actives largely listed as inhibitors; note: % is set by controls: 0 for no effect and ±100 for the full control effect; nearly all actives have a fitted effect of over 60% in size
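Read-out is AlphaScreen signal from streptavidin donor and nickel chelate acceptor beads (10 ug/mL final each) bridging L3MBTL1 (50 nM) and biotinylated K9-monomethylated H3(1-15) peptide (75 nM), after 30 min compound exposure at room temperature.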
HP1b binding inh: blocks HP1-beta chromodomain binding to methylated histone tails; AlphaScreen HP1-beta / biotin-H3K9me3 peptide binding; Potency, µM (titrated, usually from 114 µM), for inactives: top-dose activity change, negative = inhibition, most hits filed as inhibitors; 0.56% of 390,000 active; AID 540317; note: nearly all actives have a fitted effect of over 70% in size
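Compound inhibition of the preformed complex between 50 nM HP1-beta and 50 nM biotinylated H3K9me3 peptide was read by AlphaScreen. Buffer was PBS pH 7.4 with 0.01% Tween-20. Incubations ran 30 min at room temperature, with 10 ug/mL donor/acceptor beads.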
BAZ2B block: blocks human BAZ2B | Q9UIF8 | AlphaScreen BAZ2B-H3K14Ac peptide displacement | Potency, µM (highest dose often 114 µM), without a hit: at the top dose activity change, negative = inhibition, usual class: inhibitors | 4.4% of 360,000 active; note: % is set by controls: 0 for no effect and ±100 for the full control effect; nearly all actives have a fitted effect of over 60% in size
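AlphaScreen luminescence quantifies BAZ2B engagement of H3K14Ac peptide; the protein and biotinylated peptide are both at 50 nM final, buffer PBS pH 7.4 with 0.01% Tween-20, all steps at room temperature.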
* = called active by the depositor; ? = inconclusive; · = not tested or not shown; ! = a repeat was not active; [ ] = another dose, or the depositor's remark. Hits are enriched below; roughly 11% of the tested compounds scored in any of these assays. Calls come from the whole dose curve; as a rule, active = well fitted inhibition curve with a large enough effect; inconclusive = small, poorly fitted or top-dose-only effect; inactive = no such curve, though single readings can be large or run the other way. Potency is the fitted concentration of half-maximal effect.

SMILES	JMJD2A Tudor inh	G9a inh	L3MBTL1 block	HP1b binding inh	BAZ2B block
CC(OCC(O)CN(C)CCOc1ccccc1)c1ccc(Cl)cc1 (stereo unspecified)	3.5µM*	?	2%	?	?
CC(=O)NCc1ccc(C(=O)COC(=O)COc2ccccc2)s1	-9%	20µM*	-9%	23%	-31%
O=C(Cn1c(=O)n(-c2ccccc2)c(=O)c2c3c(sc21)CCC3)c1ccc(F)cc1	-19%	-23%[59 µM]	·	4%	1%
COc1ccc(-n2c(SCC(=O)N3CCCCC3)nc3ccccc3c2=O)cc1	-5%	41%	·	15%	1%
CCOC(=O)C1=C(C)N=c2s/c(=C\c3ccc(O)c([N+](=O)[O-])c3)c(=O)n2C1c1ccccc1OC (stereo unspecified)	10µM*	14µM*	-9%	?	8.9µM*
COc1cc2c(cc1OC)CN(C(=O)/C=C/c1ccc([N+](=O)[O-])cc1)CC2	-29%	50µM*	·	0%	?
CC1(c2ccc([N+](=O)[O-])cc2)NC(=O)N(CC(=O)Nc2ccc(N3CCCCC3)cc2)C1=O (stereo unspecified)	?	11µM*	-25%	?	35µM*
CCC(C)NC(=O)CCn1c(-c2ccc(F)cc2)cc(C(C)=O)c1C (stereo unspecified)	-28%	-11%	-4%	11%	?
O=C(Nc1ccccc1N1CCCCC1)c1ccc(Cl)c([N+](=O)[O-])c1	?	35µM*	·	-18%	?
CNC(=O)c1c(O)c2cccc3c2n(c1=O)CCC3	?	·	6%	34%	6%
Nc1ccc2c(c1)N1CCN=C1S2	-17%	7.1µM*	0%	-16%	-6%
Cc1c(C)n2c(SCC(=O)N3CCCCCC3)nnc2[nH]c1=O	-3%	?	7%	51%	6%
O=C(CSc1ccc(Cl)cc1)Nc1cccc(-c2nnc(-c3ccco3)o2)c1	-12%	25%[59 µM]	2%	11%	0%
COc1ccc(-n2ccnc(NCCc3ccc(S(N)(=O)=O)cc3)c2=O)cc1	-22%	?	·	-1%	-13%
CCc1ccccc1NC(=O)CNC(=O)CCc1nc2sc3c(c2c(=O)[nH]1)CCCC3	?	?	?	-4%	50µM*
COc1cc(NC(=O)CCn2nc(C)c(S(=O)(=O)N3CCCCC3)c2C)cc(OC)c1OC	7%	12%[12.7 µM]	·	27%	-2%
Clc1ccccc1N/N=C/c1ccc2c(c1)OCO2	-11%	8.9µM*	-8%	-17%	-6%
COc1ccc(OC)c(CNC(=O)c2cnc3c(C)cccn3c2=O)c1	3%	5%[59 µM]	·	27%	4%
O=[N+]([O-])c1cc([N+](=O)[O-])c(Oc2cncc(Cl)c2)cc1NC1CCCCCCC1	?	?	2%	?	?
CN1CC2(Cc3cc([N+](=O)[O-])ccc31)C(=O)OC(C)(C)OC2=O	-18%	·	·	7%	·
CCOC(=O)CC(NC(=O)c1cc2cc(OC)ccc2oc1=O)c1ccc(OC)cc1 (stereo unspecified)	6%	-28%[59 µM]	·	25%	-5%
COc1cccc(NC(=O)C2C3C=CC(O3)C2C(=O)O)c1 (stereo unspecified)	-5%	·	-3%	41%	-37%
CCOC(=O)c1sc(NC(=O)c2cccnc2)c(C#N)c1C	-9%	11µM*	4%	27%	-8%
CCCOc1ccc(/C=C2/C(=O)ON=C2C)cc1OCC	-8%	45µM*	·	26%	-8%
Cc1ccc(S(=O)(=O)N2CN(Cc3ccco3)c3nc4ccccc4nc32)cc1	?	32µM*	-3%	10%	-28%
SMILES	JMJD2A Tudor inh	G9a inh	L3MBTL1 block	HP1b binding inh	BAZ2B block
COc1cc(OC)cc(C(=O)NCCNC(=O)c2ccco2)c1	-8%	-3%[59 µM]	0%[11.4 µM]	27%	-1%
Cc1ccc(C)c(N2CCN(C(=O)c3cc4c(=O)n(Cc5ccccc5)ccc4nc3C)CC2)c1	-35%	5%[59 µM]	·	12%	?
O=C1CC(N2CCCCCC2)C(=O)N1c1ccc2c(c1)OCO2 (stereo unspecified)	-10%	?	·	34%	-3%
O=C(NCCc1ccccc1)C1COc2ccccc2O1 (stereo unspecified)	-4%	10%	·	26%	-9%
O=C1COc2ccc(C(=O)COC(=O)c3ccc(Cl)cc3[N+](=O)[O-])cc2N1	-25%	45µM*	-5%	3%	-33%
OCC1CCCN(C(=S)Nc2ccc(Nc3ccccc3)cc2)C1 (stereo unspecified)	?	18µM*	-25%	?	?
CCC(Sc1nc2ccccc2c2nc(CCn3c(C)nc4ccccc43)nn12)C(=O)Nc1ccc(F)cc1 (stereo unspecified)	-20%	-1%[59 µM]	·	13%	0%
c1ccc(-c2nn3c(-c4ccco4)nnc3s2)nc1	-12%	40µM*	-11%	60%	-38%
CC(=O)c1ccccc1NS(=O)(=O)c1cc2c(cc1C)NC(=O)CO2	1%	-2%[59 µM]	·	29%[57 µM]	6%
Nc1nc(CSc2nnnn2-c2ccccc2)nc(N2CCCc3ccccc32)n1	-12%	-6%[59 µM]	-22%	16%	-4%
Cc1ccc(/C=N/n2c(C)n[nH]c2=S)o1	5µM*	?	2%	15%	-5%
O=C(Nc1cccnc1)c1cc(-c2cccc(Cl)c2)on1	25µM*!	10%	·	3%	4%
COc1ccc(CN2CC(=O)N(c3ccc(C)c(C)c3)C2=S)cc1OC	56µM*	-40%	·	?	-11%
CCN1CCN(c2cc3c(cc2F)c(=O)c(C(=O)O)cn3C2CC2)CC1	1%	32µM*	-4%	35%	?
COc1cccc(-c2nc3c(C#N)c[nH]n3c2NC2CCCC2)c1OC	-10%	-4%[59 µM]	·	28%	-12%
O=C1/C(=C\c2cccs2)N=C(c2cccs2)N1Nc1ccccc1	?	40µM*	·	-17%	?
COc1cc(C(=O)O/N=C2\CCCc3c2ccc(OC)c3[N+](=O)[O-])cc(OC)c1OC	-5%[11.4 µM]	?	2%	47%	-3%
O=C(c1csnn1)N1CCC2(CC1)CCN(c1ccncc1)CC2	·	5%[12.7 µM]	·	·	·
CC1=C(/C=C/C(=C/C=C/C(C)=C/C(=O)O)c2ccc(C)cc2)C(C)(C)CCC1	·	22µM*	·	·	·
COc1cc(C(CCN2CCCC(C)C2)c2c(OC)cc(OC)c3c(C)cc(=O)oc23)cc(OC)c1OC (stereo unspecified)	-19%	·	·	?	·
Cc1cccc(C(=O)NCCC(=O)Nc2nc(C)c(Cc3ccc4c(c3)OCO4)s2)c1	-5%	3%[59 µM]	4%	17%	-28%
Cc1ccc(S(=O)(=O)N[C@H](C(=O)Oc2ccc3c(C(F)(F)F)cc(=O)oc3c2)c2ccccc2)cc1	28µM*	3.5µM*	8%	31%	7%
CC(C)N1CCc2c(sc(NC(=O)CCc3ccccc3)c2C(N)=O)C1	-12%	45µM*	32%	52%	?
COCC(C)n1c(C)cc(C(=O)CSc2nnc(N)s2)c1C (stereo unspecified)	-25%	6.3µM*	·	16%	-35%
CC(C(=O)NC1CCCC1)N(C(=O)c1ccc(-c2ccccc2)[nH]1)c1ccccc1F (stereo unspecified)	22µM*	-1%[59 µM]	-26%	-33%	?
CN1C(=O)C(c2nnc(Nc3cccc4ccccc34)s2)C2CC1(C)Oc1ccccc12 (stereo unspecified)	?	45µM*	-4%	-18%	-13%
CC(=O)N1CCN(C(=S)c2ccc(-c3ccc(Cl)cc3)o2)CC1	?	4µM*	-14%	-68%	-6%
